Data reported in PubChem BioAssay AID1662 (Broad Institute, 2009).
In all, about 300,000 compounds went through this assay and about 4,000 (1.3%) were called active. The list comes from a sample in which actives are over-represented; it also holds similar structures and randomly drawn compounds. Unmarked numbers belong to inactive results.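 Rule for the calls: active = mean replicate score, as percent of positive control median, at least 50; inconclusive = mean below 50 but one replicate at or above 50; inactive = mean and every replicate below 50.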

Assay: kanamycin survival loss of SKKanGAS strain – BacTiter-Glo luminescence, streptokinase expression inhibitor project, primary screen (AID 1662);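 note: strain carries kanamycin resistance gene driven by streptokinase promoter and grows in 40 µg/ml kanamycin; loss of luminescence reflects streptokinase promoter inhibition or plain growth inhibition; 0% = median of DMSO wells and 100% = positive control at its reference dose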
Conditions: S. pyogenes SKKanGAS, kanamycin growth, 6 h, at 7.5 µM, hits give high values

Structure (SMILES) | inhibition
Clc1ccc(C2=CSC3=Nc4cccc5cccc(c45)N23)cc1 | 58.7% (active)
O=C(NC(Cc1c[nH]c2ccccc12)C(=O)N/N=C/c1ccc(Br)cc1)c1cccs1 (centres undefined) | 66.8% (active)
Cc1cc(C)cc(N(CCC#N)C(=O)CN2C(=O)NC3(CCCC3)C2=O)c1 | -1.7%
Clc1ccc(-c2cc(C3CCNCC3)[nH]n2)c(Cl)c1 | 7.25%
O=C(Nc1ccc(Cl)c(Cl)c1)N1CC=C(c2ccccc2)CC1 | 58.4% (active)
CC(OC(=O)c1ccc2noc(-c3ccccc3)c2c1)C(N)=O (centres undefined) | 6.64%
CC(C)(C)C(=O)NNC(=O)c1ccc(Oc2cc(Cl)cc(Cl)c2)o1 | 0.127%
CCOc1ccc(C(=O)NC(=S)Nc2ccc(NC(=O)C(C)C)cc2)cc1[N+](=O)[O-] | 19.7%
Nc1nc(NC(=O)/C=C/c2ccccc2)nn1-c1ccccc1 | -11.5%
CC(=O)CCC(=O)c1ccc2ccccc2c1 | 3.19%
O=C(NC(=S)Nc1cccc2c(O)cccc12)c1cccc(Br)c1 | 63.3% (active)
CCN(CC)C(=O)CS(=O)CC(=O)Nc1cc(OCCOC)c(Cl)cc1Cl (centres undefined) | 0.17%
O=C(N/N=C/c1ccc(O)cc1)/C(=C/c1ccc([N+](=O)[O-])cc1)NC(=O)c1ccccc1 | -0.983%
O=C(Nc1cccc(Cl)c1)Nc1nnc(-c2ccccc2)o1 | 5.48%
COC(=O)C1(C)NC(c2ccc(C)cc2)C2C(=O)N(c3ccc(F)cc3)C(=O)C21 (centres undefined) | 0.707%
O=C(CSc1ccc(-c2ccccn2)nn1)Nc1ccccc1 | -3.36%
O=C(CN1C(=O)S/C(=C\c2ccccc2F)C1=O)NCCCn1ccnc1 | 2.35%
O=C(Cc1ccc(S(=O)(=O)N2CCOCC2)s1)N1CCN(c2ccc(C(F)(F)F)cc2[N+](=O)[O-])CC1 | 3.49%
O=C(Nc1nnc(-c2ccccc2)o1)c1cc(-c2cccs2)nc2ccccc12 | 92.3% (active)
COc1ccc(/C=N/Nc2cc(N3CCOCC3)nc(C)n2)c(OC)c1 | 14.3%
O=C(NCCc1ccccn1)c1cc(-c2ccc(Cl)cc2)nc2ccccc12 | 1.78%
COC(=O)c1cc(CNC(=O)CC(C)c2ccccc2)ccc1OC (centres undefined) | -1.27%
O=C(Nc1cn(-c2ccccc2)nc1-c1ccccc1)c1ccccc1 | -2.24%
Cc1cc(C(=O)CCC(=O)NNC(=O)c2ccccc2O)c(C)s1 | 12.7%

Structure (SMILES) | inhibition
CC(=O)Nc1ccc(-c2csc(NC(=O)Nc3ccccc3)n2)cc1 | 0.751%
CN(C)c1ccc(-n2cccc2/C=N/n2cnnc2)cc1 | 0.00128%
Cc1ccc(C(=O)NNC(=O)C(C)Oc2ccc3ccccc3c2)o1 (centres undefined) | -4.95%
CC1(C)S[C@@H]2[C@H](NC(=O)COc3ccccc3)C(=O)N2C1C(=O)OCc1ccccc1 (some centres undefined) | 97% (active)
COc1ccc(C(=O)NC(=S)NNC(=O)CCc2ccccc2)cc1 | 9.14%
Cc1[nH]n(-c2cccc(Cl)c2)c(=O)c1-c1ccc(Cl)cc1 | 39.1%
Clc1ccc(Cl)c(Oc2ccc(Oc3nc(Cl)ccc3Cl)cc2)n1 | -7.12%
CN(C)CCCN(C(=O)c1ccc(S(=O)(=O)N2CCCCCC2)cc1)c1nc2cc3c(cc2s1)OCCO3 | -2.65%
Cc1[nH]n(-c2ccccc2)c(=O)c1/C=N/NC(=O)c1ccoc1C | -29.8%
CCCCCCn1c(SCC(=O)c2ccccc2)nc2c1c(=O)[nH]c(=O)n2C | 73.3% (active)
N#Cc1ccc(Oc2cc(C(F)(F)F)nc(-c3ccccn3)n2)cc1 | -2.81%
O=C(c1cccs1)C1C(c2ccc(Br)cc2)NC(=S)NC1(O)C(F)(F)F (centres undefined) | -1.18%
Cc1ccc(N=C2SCCCN2C(=O)c2cccc(N3C(=O)CCC3=O)c2)cc1Cl | 1.34%
COCCN(CCOC)C(=S)Nc1ccccc1Cl | -4.57%
Cc1nc2c(-c3ccccc3)c(C)[nH]n2c(=O)c1Cl | 18.8%
CC(C)=CCc1c(O)c(CC=C(C)C)c2occ(-c3ccc(O)cc3)c(=O)c2c1O | 105% (active)
O=c1[nH]c(CCl)nc2cc(-c3ccc(Cl)cc3)sc12 | 29.5%
O=S(=O)(c1cccc(C(F)(F)F)c1)N1CCN(c2cnccn2)CC1 | 0.567%
CCOc1ccccc1/C=N/Nc1nc2ccccc2o1 | 2.09%
O=C(O)C(c1ccccc1)N1C(=O)/C(=C\c2ccc(-c3cccc(Cl)c3)o2)SC1=S (centres undefined) | 94% (active)
COc1ccccc1-c1n[nH]c2c1[C@H](C)CC[C@H]2C(C)C | 91.1% (active)
Cc1cc(N)n2nc(-c3ccc(C(C)(C)C)cc3)cc2n1 | 38.2%
CCCn1c(NC(=O)C23CC4CC(CC(O)(C4)C2)C3)nc2ccccc21 | 54.4% (active)
Cc1cccc(NC(=S)NCCN(C2CCCCC2)C2CCCC2)c1 | -5.79%

Structure (SMILES) | inhibition
COc1ccccc1Oc1nc(-c2cccnc2)nc2ccccc12 | 5.74%
Cc1ccc(C(=O)N/N=C\c2cc(Br)c(Br)o2)cn1 | 6.13%
CC1CCc2c(nc3ncnn3c2Nc2ccc(OC(F)(F)F)cc2)C1 (centres undefined) | 2.5%
O=C(NCc1cccnc1)Nc1cccc(NC(=O)NCc2cccnc2)c1F | -0.181%
CCOC(=O)c1cnc(-n2nc(C)cc2C)nc1Nc1cccc(C(C)=O)c1 | 35%
CC1=C2C(=O)OC(c3ccoc3)C2(C)CCC1 (centres undefined) | -13.7%
O=C1c2ccccc2C2=Nc3ccccc3SC(c3ccccc3F)C12 (centres undefined) | 52.9% (active)
O=C(Cc1csc(Nc2nc(=S)[nH]c3ccccc23)n1)NCCCN1CCN(c2cccc(Cl)c2)CC1 | 67.8% (active)
CCC(=O)N1CCN(c2ccccc2NC(=O)COc2cccc(C)c2C)CC1 | 5.73%
CC(=O)N(CN1C(=O)C2C3C=CC(C3)C2C1=O)c1cccc(Cl)c1 (centres undefined) | -0.219%
CC(C)NC(=S)NN=C1CCCCCCCCCCC1 | 63.8% (active)
Cc1cc(-c2ccc(C)c(S(=O)(=O)NC(C)Cc3ccco3)c2)on1 (centres undefined) | 2.44%
COc1ccc(N2CCC(CNC(=S)Nc3c(C)cccc3C)C2)cc1 (centres undefined) | -4.36%
CCc1ccc(Oc2nc([N+](=O)[O-])nn2C)cc1 | 2.57%
CCc1nc(NCCO)c(C#N)c2c1CCCC2 | -3.02%
Cc1c(CC(=O)NCCCCCC(=O)O)c(=O)oc2cc3occ(-c4ccccc4)c3cc12 | 18.7%
COCC1CCCN(C(=O)c2ccc3oc(C(C)C)nc3c2)C1 (centres undefined) | -3.17%
Cc1cc(C)c2nc(-c3cccnc3)cc(C(=O)Nc3ccc(S(=O)(=O)Nc4onc(C)c4C)cc3)c2c1 | 64.7% (active)
CCn1c2ccccc2c2cc(NC(=O)COC(=O)c3ccccc3Br)ccc21 | 2.54%
Cc1ccc(S(=O)(=O)/N=C(\CN2CCOCC2)N2CCOCC2)cc1 | 2.49%
COc1ccc(C(=O)NNC(=S)NC(=O)c2ccccc2)cc1 | 91.7% (active)
Cc1cccc(OCC(=O)NC2CC(C)(C)NC(C)(C)C2)c1 | 1.54%
CCN(CC)S(=O)(=O)c1ccc(N2CCOCC2)c(NC(=O)C2COc3ccccc3O2)c1 (centres undefined) | 2.77%
O=S(=O)(c1cc(Cl)ccc1Cl)N1CCN(Cc2ccco2)CC1 | 2.62%

Structure (SMILES) | inhibition
NC(=O)c1nnsc1-c1ccc(-c2snnc2C(N)=O)cc1 | 2.07%
CCc1c(C)c2ccc(OC3CCCCC3=O)cc2oc1=O (centres undefined) | -6.62%
Cc1nc(NC(=O)c2cccc(Cl)c2)sc1-c1csc(Nc2cccc(Cl)c2)n1 | 25.6%
CCOC(=O)N/N=C/c1cn(Cc2ccccc2Cl)c2ccccc12 | 6.39%
Cc1ccc(S(=O)(=O)Nc2nc(C)cc(N/N=C/c3ccc(O)cc3)n2)cc1 | -2.8%
CC(C)C1N=C2c3ccccc3N=C(SCC(=O)c3ccc(O)c(O)c3)N2C1=O (centres undefined) | 19%
COC(=O)N/N=C/c1c[n+]([O-])c2ccccc2[n+]1[O-] | 50.6% (active)
COc1ccc(S(=O)(=O)N2CCOC23CCN(S(=O)(=O)c2ccc([N+](=O)[O-])cc2)CC3)cc1 | 2.41%
CN(CCc1ccccn1)C(=O)c1ccc(OC2CCN(Cc3ccccn3)CC2)cc1 | 15.2%
C/C(=N\Nc1nncc2ccccc12)c1ccc(Cl)c([N+](=O)[O-])c1 | -1.2%
CC(C)C(=O)Nc1ccc2c3c(cccc13)CC2 | -4.74%
COc1ccc(C(=O)NC(=S)N2CCCCC2c2cccnc2)cc1OC (centres undefined) | 5.87%
CCOc1cc(N2CCOCC2)c(OCC)cc1NC(=O)c1cc(C)nc2ccccc12 | 6.5%
COc1cccc(/C=N/Nc2ncc(C(F)(F)F)cc2Cl)c1O | 95.9% (active)
O=C(Nc1ccccc1Cl)Nc1cccc2cccnc12 | -4.43%
CCOC(=O)C1=C(CCc2ccccc2)NC(=O)NC1c1ccc2ccccc2c1 (centres undefined) | 19.2%
O=S(=O)(NC1CCCCC1N1CCCCC1)c1ccc(Cl)cc1 (centres undefined) | 1.78%
Cc1nnc(SCC(=O)NC2CCCC2)s1 | -0.971%
CCC(c1nnc(SCC(=O)NNC(=O)c2ccccc2)n1Cc1ccccc1)N(C)C (centres undefined) | -9.47%
O=C(Nc1ccc(S(=O)(=O)Nc2ncccn2)cc1)C12CC3CC(CC(C3)C1)C2 | 7.21%
COc1ccc(C(=O)NCC(=O)N/N=C/c2ccc([N+](=O)[O-])s2)cc1OC | -2.08%
Cc1cc(C(F)(F)F)nn1-c1nc(-c2ccco2)cc(C(F)(F)F)n1 | 7.56%
